Measurements published in PubChem BioAssay AID504558 (Broad Institute, 2011).
The campaign covered roughly 350,000 compounds. About 2,400 (0.69%) were called active. No stated cut-off is given here; in the data, active means inhibition above about 41%; inconclusive means no clear call, values can overlap the other calls; inactive means below that. Shown is part of a subset that was picked to be rich in actives.

experiment: EBV LMP1-driven NF-kappaB luciferase reporter inhibitors, primary screen, cell-based, luminescence, single point (AID 504558); conditions: LMP1-induced NF-kappaB luciferase reporter cells, at 12.5 µM, hits give high values;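 further: 0% = neutral control wells and 100% = reference inhibitor control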

SMILES | inhibition
O=C1C2(Cl)C3(Cl)C4(Cl)C(Cl)(Cl)C5(Cl)C3(Cl)C1(Cl)C5(Cl)C24Cl (stereo not given) | 6.24% (inactive)
O=C(NCC1=C(c2ccc3ccccc3c2)C[C@@H]2CC[C@H]1N2Cc1ccco1)c1cccs1 | 1.8% (inactive)
C[C@]12CC[C@H](O)C[C@H]1CC[C@@H]1C2CC[C@]2(C)[C@@H](C3=CC(=O)OC3)[C@@H](O)C[C@]12O (stereo not given in full) | 37% (inactive)
NCCc1c[nH]c2ccc(O)cc12 | 0.174% (inactive)
CCC(=O)OC(Cc1ccccc1)(c1ccccc1)C(C)CN(C)C (stereo not given) | 0.604% (inactive)
CC(=O)OC1C2(CC3N4C(=O)C5(CO)SSC4(CC31O)C(=O)N5C)OC(C)C(C)(C)C2=O (stereo not given) | 86.8% (active)
Cc1ccc(-c2nn(CCC#N)cc2C(=O)O)cc1C | -6.4% (inactive)
CCOc1ccc(-c2cc(C)[n+](CCN(CC)CC)c(-c3ccc(OCC)cc3)c2)cc1 | 34.1% (inactive)
CN(C)CCN(CC1CCCN(Cc2ccccc2F)C1)C(=O)Cc1ccc(F)c(F)c1 (stereo not given) | -8.27% (inactive)
CN1CCN(c2cc(N3CCNCC3)ccc2[N+](=O)[O-])CC1 | -3.51% (inactive)
c1cc2c(cc1[C@H]1OC[C@H]3[C@@H]1CO[C@@H]3c1ccc3c(c1)OCO3)OCO2 | -19.4% (inactive)
CCC(C)(O)C(=O)OC1C(=O)OC2CC3C(C)=CC(=O)C(O)C3(C)C3C4(O)OCC23C1C(C)C4O (stereo not given) | 93.7% (active)
CCN1C(=O)C(=Cc2c(C)n(CC(=O)NCC3CCCO3)c3ccccc23)C(=O)N(CC)C1=S (stereo not given) | 0.11% (inactive)
CCCC[N+]1(C)C2CC(OC(=O)C(CO)c3ccccc3)CC1C1OC12 (stereo not given) | -0.864% (inactive)
CC(C)c1c(CN(C)C(C)Cc2ccccc2)n(C)n(-c2ccccc2)c1=O (stereo not given) | 46.3% (active)
COc1cccc(-c2nc3ccc(N4CCN(C)CC4)cc3[nH]2)c1 | 55.9% (active)
COc1ccc2c(c1)[C@]13CCCCC1C(C2)N(C)CC3 (stereo not given in full) | -1.94% (inactive)
CN1CCN(Cc2ccc(OC(F)(F)F)cc2)CC1 | -6.99% (inactive)
COC1C(O)C(C)OC(OC2CCC3(C=O)C(CCC4C3CCC3(C)C(C5=CC(=O)OC5)CCC43O)C2)C1O (stereo not given) | 89.7% (active)
Clc1cccc(Cl)c1Cl | -0.913% (inactive)
CC=C(C)C(=O)OC1CCN2CC=C(COC(=O)C(O)(C(C)OC)C(C)(C)O)C12 (stereo not given) | -5.68% (inactive)
CCOC(=O)CC(SP1(=S)OCC2(CCCCO2)C(C2CCCCO2)O1)C(=O)OCC (stereo not given) | -9.32% (inactive)
CCC/C(=N\O)c1c[nH]c2ccccc12 | -1.7% (inactive)
O=C(c1ccccc1)C(O)(CN1CCCCC1)c1ccccc1 (stereo not given) | 10.5% (inactive)
CN(C)C(=O)Oc1ccc(NC(=O)N2CCOCC2)cc1 | 3.17% (inactive)
